Experimental findings from PubChem BioAssay (Tox21) are described below.

A number with no mark means an inactive call. Results filed as inconclusive are left out. Activity calls are given as the source filed them. Unless noted, the call rests on the fitted dose curve.

Assay [1] is described as follows: qHTS assay to identify small molecule antagonists of the sonic hedgehog signaling (Shh) pathway (AID 1259369). Further: nearly all actives have a fitted effect of over 45% in size. Further: potency means the concentration at half of the fitted maximal effect. A digest of the protocol: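 Conditioned medium drives Shh signalling in 3T3Gli1-Luc cells; compounds in DMSO co-applied, 24hr at 37 C, then luciferase luminescence.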
The target of assay [2] is Estrogen receptor beta (Homo sapiens) (UniProt Q92731). Description: qHTS assay to identify small molecule agonists of the estrogen receptor beta (ER-beta) signaling pathway (AID 1259377; active means well fitted activation curve with a large enough effect in the signal ratio in the repeat runs, not every such curve was filed as active; the % refers to the signal ratio). A digest of the protocol:
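Screening used GripTite ER-beta-UAS-bla cells held in 2% charcoal-stripped FBS medium. After overnight (16 hr) compound incubation at 37C, beta-lactamase activity was detected with a FRET substrate by fluorescence.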
For orientation: In qHTS, concentration-response curves come from the screen itself.

Assay [3] has the same target. The experiment in a line: qHTS assay to identify small molecule antagonists of the estrogen receptor beta (ER-beta) signaling pathway (AID 1259378; active means well fitted inhibition curve with a large enough effect in the signal ratio in the repeat runs, not every such curve was filed as active; the % refers to the signal ratio). A digest of the protocol: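 Antagonist mode: compounds added to beta-lactamase reporter HEK293T ER-beta-UAS cells stimulated with E2 (1nM final), 16 hr at 37C. LiveBLAzer B/G FRET substrate, 2 hours room temperature, fluorescence read-out.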

The nature of assay [4]: qHTS assay to identify small molecule agonists of the androgen receptor (AR) signaling pathway in the presence of an antagonist - cell viability counter screen (AID 1259379; active means well fitted curve in the direction sought with a large enough effect in the repeat runs; an effect the other way counts as inactive or inconclusive; further: nearly all actives have a fitted effect of over 25% in size; further: potency means the concentration at half of the fitted maximal effect;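 on activity change, negative = cytotoxicity: MDA-kb2 human breast cancer cells carrying an MMTV luciferase reporter; series mostly up to about 92 µM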). A digest of the protocol: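 A CellTiter-Fluor read-out measured viability of MDA-kb2 reporter cells (MMTV promoter with AR and GR response elements). Treatment: nilutamide 3.0uM final with compounds at 15 concentrations, 16 hr, 37C, 0% CO2.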

Assay [5] can be described thus: qHTS assay to identify small molecule agonists of the estrogen receptor beta (ER-beta) signaling pathway - cell viability counter screen (AID 1259380; active means well fitted curve in the direction sought with a large enough effect in the repeat runs; an effect the other way counts as inactive or inconclusive; further: nearly all actives have a fitted effect of over 30% in size). In outline: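 Cells used were ER-beta-UAS-bla HEK293T in medium with 2% charcoal-stripped FBS. They were treated for 16 hr at 37C. Viability came from CellTiter-Glo luminescence.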
Assay [6] has as its target Androgen receptor (Homo sapiens) (UniProt P10275). Description: qHTS assay to identify small molecule agonists of the androgen receptor (AR) signaling pathway in the presence of an antagonist (AID 1259381). Further: nearly all actives have a fitted effect of over 15% in size. A digest of the protocol:
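Using human MDA-kb2 cells with an MMTV promoter–luciferase construct (AR and GR response elements), agonist activity is scored under 3.0uM nilutamide (final) co-treatment; 16hr incubation, 37C, luminescence readout via ONE-Glo.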

Assay [7] can be described thus: qHTS assay to identify small molecule antagonists of the estrogen receptor beta (ER-beta) signaling pathway - cell viability counter screen (AID 1259382; active means well fitted curve in the direction sought with a large enough effect in the repeat runs; an effect the other way counts as inactive or inconclusive; further: series mostly up to about 92 µM; nearly all actives have a fitted effect of over 55% in size). In outline: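 Agonist-stimulated (1nM E2) ER-beta-UAS-bla HEK293T cells are incubated with library compounds for 16 hr at 37C. Cell viability is then assessed in the reporter-assay wells by adding CellTiter-Glo and reading luminescence after 30 min.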

For assay [8], the target named is Estrogen receptor (Homo sapiens) (UniProt P03372). The experiment in a line: qHTS assay to identify small molecule agonists of the estrogen receptor alpha (ER-alpha) signaling pathway in the presence of an antagonist (AID 1259383). Further: top concentration of the series differs between compounds; nearly all actives have a fitted effect of over 15% in size. A digest of the protocol:
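Using VM7Luc4E2 cells seeded 24hr before treatment, antagonist ICI-182,780 (10.0nM final) was added, followed by compounds at 15 concentrations. Plates incubated 22hr; ONE-Glo luminescence quantified reporter activity.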

Assay [9] is described as follows: qHTS assay to identify small molecule agonists or antagonists of the thyroid stimulating hormone receptor (TSHR) signaling pathway - wild type cell line counter screen (AID 1259384). Further: potency means the concentration at half of the fitted maximal effect. A digest of the protocol: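 Counter screen in untransfected Hek293: compounds (15-point titration, triplicate) plus phosphodiesterase inhibitor Ro20-1724 added after 18 h plating; 30 min RT. Intracellular cAMP via competitive d2/cryptate immunoassay, 1 h incubation.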

Assay [10] deals with Thyrotropin receptor (Homo sapiens) (UniProt P16473). The experiment in a line: qHTS assay to identify small molecule antagonists of the thyroid stimulating hormone receptor (TSHR) signaling pathway (AID 1259385). Further: nearly all actives have a fitted effect of over 20% in size. Further: potency means the concentration at half of the fitted maximal effect. A digest of the protocol: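 Antagonist mode: compound-treated TSHR-expressing HEK293 cells were stimulated with 1.5 ng/mL TSH (final) in presence of Ro20-1724 for 30 min at RT. HTRF cAMP detection after 1 h; each compound tested at 15 concentrations, triplicate.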
On the % scale 0 is the no-effect control and ±100 the full control effect.

Estrogen receptor (Homo sapiens), sequence (P03372 whole entry, looked up): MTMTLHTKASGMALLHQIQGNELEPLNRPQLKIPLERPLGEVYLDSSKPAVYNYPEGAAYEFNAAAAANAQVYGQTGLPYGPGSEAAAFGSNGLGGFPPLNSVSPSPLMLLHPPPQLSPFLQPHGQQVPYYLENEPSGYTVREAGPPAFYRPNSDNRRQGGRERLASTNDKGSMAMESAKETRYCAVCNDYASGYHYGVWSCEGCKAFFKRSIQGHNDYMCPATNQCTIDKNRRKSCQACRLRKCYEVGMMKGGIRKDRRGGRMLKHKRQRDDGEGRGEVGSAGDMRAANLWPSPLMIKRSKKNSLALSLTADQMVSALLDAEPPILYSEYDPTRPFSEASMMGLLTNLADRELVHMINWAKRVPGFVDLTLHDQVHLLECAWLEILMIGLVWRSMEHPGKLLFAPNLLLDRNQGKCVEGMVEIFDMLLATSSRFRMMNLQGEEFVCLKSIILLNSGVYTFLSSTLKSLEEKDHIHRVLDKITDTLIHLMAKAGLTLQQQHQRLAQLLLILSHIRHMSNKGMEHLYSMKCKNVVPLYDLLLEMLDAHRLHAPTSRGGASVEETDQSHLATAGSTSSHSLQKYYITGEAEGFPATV
Androgen receptor (Homo sapiens), sequence (P10275 whole entry, looked up): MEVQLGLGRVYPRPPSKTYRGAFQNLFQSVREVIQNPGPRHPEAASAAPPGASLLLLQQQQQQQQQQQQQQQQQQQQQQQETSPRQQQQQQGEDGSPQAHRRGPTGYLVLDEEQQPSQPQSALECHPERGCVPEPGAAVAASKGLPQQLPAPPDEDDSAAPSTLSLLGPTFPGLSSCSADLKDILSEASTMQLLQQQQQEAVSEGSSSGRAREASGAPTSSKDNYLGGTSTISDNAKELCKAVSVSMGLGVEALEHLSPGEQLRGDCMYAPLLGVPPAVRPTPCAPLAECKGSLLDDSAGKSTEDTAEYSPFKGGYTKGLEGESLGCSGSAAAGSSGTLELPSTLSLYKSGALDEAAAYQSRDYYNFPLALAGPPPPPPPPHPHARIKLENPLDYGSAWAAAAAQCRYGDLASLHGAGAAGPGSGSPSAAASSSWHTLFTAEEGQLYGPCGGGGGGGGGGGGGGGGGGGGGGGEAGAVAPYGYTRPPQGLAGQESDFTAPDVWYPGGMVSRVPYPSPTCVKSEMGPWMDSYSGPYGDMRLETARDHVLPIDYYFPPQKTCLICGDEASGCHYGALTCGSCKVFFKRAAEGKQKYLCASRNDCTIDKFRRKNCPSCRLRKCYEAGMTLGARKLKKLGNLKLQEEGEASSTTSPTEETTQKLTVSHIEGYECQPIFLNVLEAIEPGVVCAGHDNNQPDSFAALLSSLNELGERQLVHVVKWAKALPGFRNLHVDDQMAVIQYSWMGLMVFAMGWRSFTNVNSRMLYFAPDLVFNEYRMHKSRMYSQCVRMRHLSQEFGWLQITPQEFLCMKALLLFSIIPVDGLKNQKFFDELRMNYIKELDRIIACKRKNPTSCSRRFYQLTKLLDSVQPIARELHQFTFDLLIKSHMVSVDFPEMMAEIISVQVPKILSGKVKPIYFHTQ
Estrogen receptor beta (Homo sapiens), sequence (Q92731 whole entry, looked up): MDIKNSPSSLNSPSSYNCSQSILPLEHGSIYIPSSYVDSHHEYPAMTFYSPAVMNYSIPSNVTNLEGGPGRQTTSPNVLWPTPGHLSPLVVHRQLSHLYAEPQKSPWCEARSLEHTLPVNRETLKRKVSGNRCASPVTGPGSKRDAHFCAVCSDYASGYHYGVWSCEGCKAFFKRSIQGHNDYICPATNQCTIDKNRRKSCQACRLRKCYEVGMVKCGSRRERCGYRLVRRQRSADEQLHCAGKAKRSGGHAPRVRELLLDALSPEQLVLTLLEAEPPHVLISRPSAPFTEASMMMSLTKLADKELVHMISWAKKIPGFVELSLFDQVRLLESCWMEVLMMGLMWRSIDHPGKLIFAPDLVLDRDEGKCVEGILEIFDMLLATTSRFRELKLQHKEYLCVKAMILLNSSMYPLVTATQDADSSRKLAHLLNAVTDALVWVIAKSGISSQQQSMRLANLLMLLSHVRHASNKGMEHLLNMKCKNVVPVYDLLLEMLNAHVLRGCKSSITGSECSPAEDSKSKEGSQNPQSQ
Thyrotropin receptor (Homo sapiens), sequence (P16473 whole entry, looked up): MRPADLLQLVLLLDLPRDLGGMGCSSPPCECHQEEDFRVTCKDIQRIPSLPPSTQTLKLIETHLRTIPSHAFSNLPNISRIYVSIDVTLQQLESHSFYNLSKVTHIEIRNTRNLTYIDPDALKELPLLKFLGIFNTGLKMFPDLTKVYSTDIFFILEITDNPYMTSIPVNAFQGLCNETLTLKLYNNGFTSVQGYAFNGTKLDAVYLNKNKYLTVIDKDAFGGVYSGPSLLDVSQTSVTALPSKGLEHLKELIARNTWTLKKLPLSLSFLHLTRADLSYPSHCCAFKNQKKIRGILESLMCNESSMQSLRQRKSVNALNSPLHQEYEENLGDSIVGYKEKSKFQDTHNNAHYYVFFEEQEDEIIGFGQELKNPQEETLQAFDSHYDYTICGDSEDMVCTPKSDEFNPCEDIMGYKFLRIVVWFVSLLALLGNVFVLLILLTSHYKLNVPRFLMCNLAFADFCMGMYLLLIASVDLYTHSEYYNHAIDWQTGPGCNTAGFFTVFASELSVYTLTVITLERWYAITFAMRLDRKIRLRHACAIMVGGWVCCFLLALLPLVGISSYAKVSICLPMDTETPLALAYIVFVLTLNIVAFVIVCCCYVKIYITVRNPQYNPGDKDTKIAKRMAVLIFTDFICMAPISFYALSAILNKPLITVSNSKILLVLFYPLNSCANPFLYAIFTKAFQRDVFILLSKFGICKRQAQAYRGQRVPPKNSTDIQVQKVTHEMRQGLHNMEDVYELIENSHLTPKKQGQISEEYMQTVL

With `CC1=C(C(=O)O)N2C(=O)[C@@H](N)[C@H]2SC1`, the activity change, negative = inhibition in assay [1] is -0.41% [at 19 µM]. The values for the activation in [2], in assay [6] and in assay [8] were 1.69% [at 19 µM], -0.0648% [at 19 µM] and 0.456% [at 19 µM], respectively. In assay [3], the activity, negative = inhibition was 20.1% [at 19 µM]. In addition, the activity change, negative = cytotoxicity is -2.71% [at 19 µM] in [4], 7.09% [at 19 µM] in assay [5] and 15.3% [at 19 µM] in assay [7]. Also, the cAMP activity change in assay [9] was 2.64% [at 18.9 µM, active compounds read high].

For `COc1cc(OC)nc(NC(=O)NS(=O)(=O)c2ncccc2C(=O)N(C)C)n1`, the Potency result in [1], in assay [3], in assay [4], in [5], in assay [7] and in assay [8] was “inactive” in each case. Besides, in assay [2], the compound was called inactive.

As for `CCC(=O)c1ccccc1`, the Potency result in [1], in assay [3], in assay [4], in assay [5], in assay [6] and in [7] was “inactive” each time. Moreover, the Potency result in [8] and in [9] was “inactive” each time. The compound was classed as inactive in assay [2].

For the compound `N#CC(Cl)(Cl)Cl`, the Potency result in [1], in [3], in assay [4], in assay [5], in assay [6] and in [7] was “inactive” throughout. The Potency result in [8] is “inactive”. Besides, the call in assay [2] was inactive.

Regarding `N#CCCC#N`, the Potency result in assay [1], in assay [3], in [4], in assay [5], in assay [7] and in [8] was “inactive” throughout. For the same compound, the result in assay [2] was inactive.

Take `CC(=O)CC(c1ccc(Cl)cc1)c1c(O)c2ccccc2oc1=O` (stereo unspecified): the Potency entry in assay [1], in assay [3], in [4], in [5], in assay [7] and in [8] was “inactive” in each case. Further, in assay [2], the compound was called inactive.

For the compound `CC(COc1ccc(Oc2ccccc2)cc1)Oc1ccccn1` (stereo unspecified), the Potency result in assay [1], in [3], in assay [4], in assay [5], in assay [6] and in [7] was “inactive” in each case. Further, in assay [9], the Potency result is “inactive”. Also, the compound was called inactive in [2].

Regarding `c1cc[c]([Hg][c]2ccccc2)cc1`, in [1], the Potency was 0.545 µM (active). For the same compound, in assay [2], the result was inactive. The Potency entry in assay [3], in assay [4], in [5], in assay [6], in assay [7] and in assay [9] was “inactive” throughout. The Potency entry in [10] is “inactive”.

Regarding `CNCC(=O)c1ccc(O)c(O)c1`, the Potency entry in assay [1], in assay [3], in assay [4], in [5], in assay [7] and in assay [8] was “inactive” throughout. In assay [2], the compound was classed as inactive. Moreover, the Potency in assay [9] was 4.22 µM (active).

Consider `CCC1(c2ccccc2)C(=O)NC(=O)NC1=O`, for which the Potency result in assay [1], in assay [3], in assay [4], in [5], in [7] and in [8] was “inactive” throughout. In addition, the Potency result in [9] and in [10] was “inactive” throughout. In assay [2], the call was inactive.

With `ClCC(Cl)(Cl)Cl`, the Potency entry in assay [1], in assay [3], in [4], in [5], in assay [7] and in [8] was “inactive” each time. For the same compound, in assay [2], the call was inactive.

`O=[N+]([O-])c1cc(Cl)c(Cl)c(Cl)c1`: the Potency entry in assay [1], in assay [3], in [5], in assay [7], in [8] and in assay [9] was “inactive” each time. Also, the Potency result in assay [10] is “inactive”. In addition, the call in assay [2] was inactive. In addition, the Potency in [4] is 54 µM (active).

For the compound `Nc1cnn(-c2ccccc2)c(=O)c1Cl`, the Potency entry in assay [1], in assay [3], in assay [4], in assay [5], in assay [7] and in [8] was “inactive” throughout. Also, the Potency entry in assay [9] and in assay [10] was “inactive” each time. Moreover, the compound was called inactive in [2].

As for `COc1cc(C[C@@H](C)N)c(OC)cc1C`, the Potency result in [1], in assay [3], in [4], in [5], in [7] and in [8] was “inactive” each time. The Potency entry in [9] and in [10] was “inactive” throughout. Further, the result in [2] was inactive.

Consider `O=C1c2ccccc2C(=O)c2ccccc21`, for which the activity change, negative = inhibition in assay [1] is 17.7% [at 19 µM]; in [10], -0.629% [at 19 µM]. Further, the activation is 1.09% [at 19 µM] in assay [2] and 5.54% [at 19 µM] in assay [8]. For the same compound, the activity, negative = inhibition in assay [3] is 0.94% [at 19 µM]. In addition, the activity change, negative = cytotoxicity is -1.61% [at 19 µM] in assay [4], 3.21% [at 19 µM] in [5] and -0.678% [at 19 µM] in assay [7]. The cAMP activity change in assay [9] was -4.84% [at 18.9 µM, active compounds read high].

As to `CCC(Cl)[N+](=O)[O-]` (stereo unspecified), the Potency entry in assay [1], in assay [3], in [4], in [5], in assay [7] and in assay [8] was “inactive” each time. For the same compound, the Potency entry in [9] and in [10] was “inactive” each time. Besides, the compound was called inactive in assay [2].

In the case of `COP(=S)(OC)Oc1c(Cl)cc(C)cc1Cl`, the Potency entry in assay [1], in assay [3], in [4], in assay [5], in [7] and in [8] was “inactive” in each case. Moreover, the Potency result in [9] is “inactive”. In addition, in assay [2], the call was inactive.

Regarding `N#CCNCC#N`, the Potency entry in [1], in assay [3], in assay [4], in [5], in [7] and in [8] was “inactive” throughout. Also, the Potency entry in assay [9] and in [10] was “inactive” throughout. Besides, the outcome in [2] was inactive.

With `Cc1coc2c1CCC(C)C2` (stereo unspecified), the Potency entry in assay [1], in assay [3], in assay [4], in assay [5], in assay [7] and in assay [8] was “inactive” each time. Moreover, the Potency result in [9] is “inactive”. The outcome in assay [2] was inactive.

Regarding `CCN(Cc1ccc(Cl)nc1)/C(=C/[N+](=O)[O-])NC`, the Potency entry in [1], in assay [3], in assay [4], in assay [5], in [7] and in assay [8] was “inactive” throughout. In addition, the Potency entry in assay [9] was “inactive”. Moreover, the compound was classed as inactive in assay [2].

For `CC(C)(C)C(=O)C(Oc1ccc(Cl)cc1)n1cncn1` (stereo unspecified), the Potency entry in assay [1], in assay [3], in [4], in assay [5], in [7] and in [8] was “inactive” each time. Further, in assay [2], the compound was called inactive.

Turning to `Cc1ncsc1CCCl`, the Potency result in [1], in assay [3], in assay [4], in assay [5], in [7] and in [8] was “inactive” throughout. Besides, the Potency entry in assay [9] and in assay [10] was “inactive” in each case. The call in assay [2] was inactive.

On to `CCOP(=S)(OCC)SCSc1ccc(Cl)cc1`, for which the Potency entry in assay [1], in assay [3], in assay [4], in assay [5], in assay [7] and in assay [8] was “inactive” throughout. Further, the Potency result in assay [9] was “inactive”. Besides, in assay [2], the compound was called inactive. Besides, the Potency in [10] is 30.6 µM (active).

Regarding `CCCCc1ccc(O)cc1`, the Potency entry in [1], in assay [3], in assay [4], in assay [5], in assay [7] and in [8] was “inactive” in each case. The Potency result in assay [9] and in assay [10] was “inactive” each time. The outcome in [2] was inactive.

As for `C[C@@H]1CN(C2CCC(C#N)(c3ccc(F)cc3)CC2)CC[C@]1(C(=O)O)c1ccccc1` (stereo partly specified), the Potency result in [1], in assay [3], in [4], in assay [5], in assay [7] and in assay [8] was “inactive” throughout. In addition, in assay [10], the Potency entry is “inactive”. Besides, in assay [2], the result was inactive.

For `O=C1CN=C(c2ccccc2)c2cc([N+](=O)[O-])ccc2N1`, the Potency entry in assay [1], in assay [3], in assay [4], in assay [5], in assay [7] and in [8] was “inactive” throughout. Besides, the Potency entry in [9] and in [10] was “inactive” each time. The result in assay [2] was inactive.

As for `CN1C(=S)CN=C(c2ccccc2)c2cc(Cl)ccc21`, the Potency in assay [1] is 6.68 µM (active). In addition, the call in assay [2] was inactive. Moreover, the Potency entry in assay [3], in assay [4], in assay [5], in assay [7], in [8] and in assay [9] was “inactive” throughout. Besides, the Potency result in assay [10] was “inactive”.
